Among the test systems are SF-295 CNS; UACC-62 melanoma; MDA-MB-231 breast; SNB-19 CNS; K-562 leukemia; MALME-3M melanoma; RXF 393 renal; SF-268 CNS; SF-539 CNS; UACC-257 melanoma; M14 melanoma; HCT-15 colon; HT29 colon; SNB-75 CNS; U251 CNS; PC-3 prostate; SK-MEL-5 melanoma; SK-MEL-28 melanoma; DU-145 prostate; LOX IMVI melanoma.
Assay in all cases: NCI-60 one-dose screen, 48 h (100 = growth as untreated, 0 = no growth, -100 = all killed)
Common to all, as to conditions: 10 µM unless noted

Values joined by “and” are separate entries in the source; they are usually repeats but may differ in a detail not shown here. Identical values can stand only once. This is part of a sample that, as a whole, favours compounds with a hit. Of some 83,000 tested, about 20% had one in any assay.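 48-hour exposure, single concentration, 96-well plates; percent growth endpoint where 0 means no net growth. Active: below 10.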 Active and inactive are the calls of the source.

As for `N#C[S-].[Au+].c1ccc(CN2[CH-]N(Cc3ccccc3)C(c3ccccc3)=C2c2ccccc2)cc1`, in the assay with SF-295 CNS, the growth was -14.8% (active).
Turning to `CCOC(=O)CCC(NC(=O)c1ccc(OCc2nc3cc(C(F)(F)F)ccc3nc2-c2ccccc2)cc1)C(=O)OCC` (stereo unspecified), in the assay on UACC-62 melanoma, the growth is 49.5% [100 µM] (inactive) and 4.13% [100 µM] (active).
For `C=CCCCCCCCCC(=O)[O-].C=CCCCCCCCCC(=O)[O-].[Zn+2]`, the growth was 106% (inactive) with MDA-MB-231 breast and 100% (inactive) with SNB-19 CNS.
As for `C=C1C(=O)OC2/C=C(/C)C3(O)OC(C)(CC(OC(=O)C(C)C)C12)CC3OC(C)=O` (stereo unspecified), in the assay with UACC-62 melanoma, the growth was -93% [100 µM] (active).
Turning to `CC1SC(c2ccc(Cl)cc2)N(CCc2cccs2)C1=O` (stereo unspecified), the growth is 7.81% (active) in the assay on K-562 leukemia; -32.8% (active) in the assay on MALME-3M melanoma; -4.43% (active) in the assay with MDA-MB-231 breast; -35.7% (active) with RXF 393 renal; 14.3% (inactive) with SF-268 CNS; -2.2% (active) in the assay on SF-295 CNS. In addition, the growth with SF-539 CNS is -49.7% (active); in the assay with UACC-257 melanoma it was -28.7% (active); with M14 melanoma it was -12.8% (active); with HCT-15 colon, 1.46% (active); in the assay with HT29 colon, -40.2% (active); with SNB-75 CNS it was -9.5% (active). Also, the growth with SNB-19 CNS is 12.4% (inactive); in the assay on U251 CNS it was -8.49% (active); in the assay on PC-3 prostate it was -1.67% (active); with SK-MEL-5 melanoma it was -99.2% (active); in the assay with UACC-62 melanoma, -46.3% (active); with SK-MEL-28 melanoma, 8.16% (active).
Take `COc1cc(-c2nc(Nc3nc4ccccc4[nH]3)nc(N)c2C#N)cc(OC)c1OC`: the growth in the assay on DU-145 prostate was 61.8% (inactive); in the assay on MALME-3M melanoma, 65% (inactive); with MDA-MB-231 breast, 53% (inactive); with RXF 393 renal, -1.43% (active); in the assay with SF-268 CNS it was 71.2% (inactive); in the assay on SF-295 CNS, 18.1% (inactive). For the same molecule, the growth with SF-539 CNS is 58.9% (inactive); with UACC-257 melanoma, 69.5% (inactive); in the assay on M14 melanoma, 53% (inactive); with HCT-15 colon, 59.1% (inactive); in the assay with HT29 colon it was 32% (inactive); with SNB-75 CNS, 29.2% (inactive). Moreover, the growth is 69.2% (inactive) with SNB-19 CNS; 56.8% (inactive) with U251 CNS; 44.7% (inactive) in the assay on PC-3 prostate; 44.5% (inactive) with UACC-62 melanoma; 69.5% (inactive) in the assay with LOX IMVI melanoma; 72% (inactive) in the assay on SK-MEL-28 melanoma.
Regarding `O=S(=O)(OCCO)c1ccccc1`, the growth with DU-145 prostate is 112% (inactive); in the assay on MALME-3M melanoma, 105% (inactive); with MDA-MB-231 breast it was 97.2% (inactive); in the assay with RXF 393 renal, 98.1% (inactive); in the assay with SF-268 CNS, 102% (inactive); in the assay with SF-295 CNS, 93.1% (inactive). Moreover, the growth in the assay with SF-539 CNS was 106% (inactive); with UACC-257 melanoma it was 103% (inactive); with M14 melanoma, 109% (inactive); in the assay with HCT-15 colon it was 103% (inactive); in the assay on HT29 colon it was 98.9% (inactive); in the assay on SNB-75 CNS, 75% (inactive). Besides, the growth in the assay with SNB-19 CNS was 102% (inactive); in the assay on PC-3 prostate, 99.3% (inactive); in the assay with SK-MEL-5 melanoma it was 94.4% (inactive); with UACC-62 melanoma it was 94.2% (inactive); in the assay with LOX IMVI melanoma it was 103% (inactive); in the assay on SK-MEL-28 melanoma it was 110% (inactive).
Consider `CCCCCCCCCCCCCC1=C(O)C(=O)C(CC2=C(O)C(=O)C(CCCCCCCCCCCCC)=C(O)C2=O)=C(O)C1=O`, for which the growth with UACC-62 melanoma is 9.52% [100 µM] (active) and -61.7% [100 µM] (active).
In the case of `C1CCC([PH+](C2CCCCC2)C2CCCCC2[PH+](C2CCCCC2)C2CCCCC2)CC1.[Au].[CH-]1CCCCC1CC1CCCC[N-]1` (stereo unspecified), the growth in the assay on SNB-75 CNS was 19.8% (inactive).
For `Cc1ccc(/C=N/Nc2cc(C)c3ccccc3n2)s1`, in the assay on UACC-62 melanoma, the growth was -69.9% [100 µM] (active) and -49% [100 µM] (active).
As to `CC(=O)OCC1OC([S-])C(OC(C)=O)C(OC(C)=O)C1OC(C)=O.[Au+].c1ccc(CN2[CH-]N(Cc3ccccc3)C(c3ccccc3)=C2c2ccccc2)cc1`, the growth in the assay with SF-295 CNS is -11.3% [4.75 µM] (active).
As to `CSC1=CC(=O)c2ccccc2C1=O`, the growth in the assay with DU-145 prostate was 95.5% (inactive); in the assay on MALME-3M melanoma, -0.209% (active); in the assay on MDA-MB-231 breast it was -14.5% (active); with RXF 393 renal, 98.3% (inactive); in the assay on SF-268 CNS, 69% (inactive); in the assay on SF-295 CNS, 93.7% (inactive). Also, the growth was 97.1% (inactive) in the assay with SF-539 CNS; 42% (inactive) in the assay on UACC-257 melanoma; 94.7% (inactive) in the assay on M14 melanoma; 101% (inactive) in the assay with HCT-15 colon; 103% (inactive) in the assay on HT29 colon; 94.2% (inactive) in the assay with SNB-19 CNS. Also, the growth was 92.2% (inactive) in the assay on U251 CNS; 67.3% (inactive) with PC-3 prostate; 89.4% (inactive) with SK-MEL-5 melanoma; 79.7% (inactive) in the assay on UACC-62 melanoma; 68.5% (inactive) in the assay with LOX IMVI melanoma; 113% (inactive) with SK-MEL-28 melanoma.
With `CN1CCn2c(c(Sc3ccc(C(=O)NO)cc3)c3ccccc32)C1=O`, the growth was 36.3% (inactive) in the assay on DU-145 prostate; 63.6% (inactive) with MALME-3M melanoma; -15.2% (active) in the assay with MDA-MB-231 breast; -14.4% (active) with RXF 393 renal; -34.9% (active) in the assay on SF-268 CNS; -1.68% (active) in the assay with SF-295 CNS. In addition, the growth was -90.8% (active) in the assay with SF-539 CNS; -9.93% (active) in the assay on UACC-257 melanoma; -37.7% (active) with M14 melanoma; 14.6% (inactive) in the assay on HCT-15 colon; 44.3% (inactive) in the assay with HT29 colon; -17.2% (active) with SNB-75 CNS. Moreover, the growth was -26.4% (active) with SNB-19 CNS; -60.5% (active) in the assay on U251 CNS; -35.2% (active) with PC-3 prostate; -61.4% (active) in the assay with UACC-62 melanoma; -44.2% (active) in the assay on LOX IMVI melanoma; -33.4% (active) with SK-MEL-28 melanoma.
Turning to `c1ccc2c(c1)oc1cc3c(cc12)nnc1cccn13`, the growth with MALME-3M melanoma was 93.8% (inactive); in the assay with MDA-MB-231 breast, 101% (inactive); with RXF 393 renal it was 127% (inactive); in the assay on SF-268 CNS, 105% (inactive); with SF-295 CNS, 101% (inactive); in the assay on SF-539 CNS, 95.1% (inactive). For the same molecule, the growth with UACC-257 melanoma is 95.7% (inactive); in the assay with M14 melanoma, 98.7% (inactive); in the assay with HCT-15 colon, 104% (inactive); with HT29 colon, 103% (inactive); with SNB-75 CNS, 91.7% (inactive); with SNB-19 CNS, 108% (inactive). In addition, the growth with PC-3 prostate was 100% (inactive); in the assay on SK-MEL-5 melanoma, 98.2% (inactive); in the assay on UACC-62 melanoma it was 106% (inactive); with LOX IMVI melanoma, 112% (inactive); with SK-MEL-28 melanoma, 116% (inactive).
